# Assay outcomes deposited in PubChem by National Center for Advancing Translational Sciences (NCATS).
# GLP1R cytotox: cytotoxicity counter-screen for GLP-1 receptor inverse agonists; HEK293 cAMP-luciferase reporter cells, luminescence, 24 h; Potency, µM (titrated, usually from 38.3 µM), without a hit: top-dose activity change, negative = inhibition, hits mostly inhibitors; 0.13% of 410,000 active;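 further: loss of luciferase light is scored as toxicity; on the % scale 0 is the no-effect control and ±100 the full control effect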
#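 1536-well qHTS counterscreen of the MLSMR; 200 cells/uL, 12 h pre-incubation, 23 nL cpd, 24 h at 37 deg C 5% CO2, luciferase detection reagent, 12 min RT, luminescence. Inhibition = undesired.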
# GLP-1R agonist: activates the human GLP-1 receptor | 0.007% of 380,000 active | Potency, µM (titrated, usually from 45.6 µM), for the others: top-dose activation, usual class: activators | HEK293 GLP-1R CRE-luciferase, luminescence, 4-6 h; cells express a hypersensitive GLP-1R form | AID 624172; further: % of control where 0% means no effect
# Target sequence (P43220 whole entry, looked up): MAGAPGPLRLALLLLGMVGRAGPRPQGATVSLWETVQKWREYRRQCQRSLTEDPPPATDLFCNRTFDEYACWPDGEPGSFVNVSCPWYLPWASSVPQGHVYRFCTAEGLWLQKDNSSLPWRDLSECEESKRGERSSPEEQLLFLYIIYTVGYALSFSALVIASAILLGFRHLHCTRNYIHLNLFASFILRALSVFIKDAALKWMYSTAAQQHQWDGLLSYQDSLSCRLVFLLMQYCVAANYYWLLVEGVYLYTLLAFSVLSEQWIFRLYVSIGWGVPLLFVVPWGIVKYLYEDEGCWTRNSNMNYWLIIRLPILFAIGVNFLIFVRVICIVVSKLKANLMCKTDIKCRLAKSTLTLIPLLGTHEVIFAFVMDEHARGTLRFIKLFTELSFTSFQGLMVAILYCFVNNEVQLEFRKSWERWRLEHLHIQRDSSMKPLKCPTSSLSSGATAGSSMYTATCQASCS
# PTHR1 ag: agonists of human PTHR1 parathyroid hormone receptor; HEK293 GP2 PTHR1 cells, GloSensor cAMP luminescence, 1 h; Potency, µM (series often up to 115 µM), without a hit: top-dose activation, most hits filed as activators; 0.075% of 410,000 active; AID 743266; further: nearly all actives have a fitted effect of over 55% in size
#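 HEK-293-derived GP2 cells expressing PTHR1 and a GloSensor cAMP reporter, 3,000/well, plated overnight, given luciferin plus IBMX (each 0.5 mM as added) for 1 h at 37 °C, then compound for 1 h at 37 °C. Luminescence was read after 15 min at room temperature.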
# GLP1R inv ag: inverse agonists of human GLP-1 receptor; 1.6% of 410,000 active; AID 624417; Potency, µM (top dose mostly 38.3 µM), for inactives: at the top dose activity change, negative = inhibition, most hits filed as inhibitors; P43220; HEK293 GLP-1R CRE-luciferase, luminescence, 24 h; GLP-1R form is constitutively active; further: on the % scale 0 is the no-effect control and ±100 the full control effect; nearly all actives have a fitted effect of over 55% in size
#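 Inverse agonists were sought by their lowering of basal cAMP reporter luciferase output in HEK293 cells stably carrying constitutively active human GLP-1R, after 24 h compound treatment.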
# Numbers without * were called inactive; i = inactive; ? = inconclusive; . = not tested or not shown; [ ] = dose if it differs, or a comment. Shown are actives, neighbours in structure and some others; about 1.7% of the full set was active somewhere. The call rests on the fitted dose curve; in most records, active means well fitted curve in the direction sought with a large enough effect; inconclusive means small, poorly fitted or top-dose-only effect, or another doubt; inactive means no such curve, though single readings can be large; an effect the other way counts as inactive or inconclusive. Potency means the concentration at half of the fitted maximal effect.
SMILES,GLP1R cytotox,GLP-1R agonist,PTHR1 ag,GLP1R inv ag
COC(=O)C1=C(c2cc3ccccc3s2)C[C@@H]2CC[C@H]1N2C(=O)NCC1CC1,5%,11%,-42%,?
COC(=O)C1=C(c2cc3ccccc3o2)C[C@@H]2CC[C@H]1N2C(=O)NCc1ccc(F)cc1,-2%,3%,-39%,11µM*
COC(=O)C1=C(c2cc3ccccc3s2)C[C@@H]2CC[C@H]1N2C(=O)NCc1ccc(C(F)(F)F)cc1,-3%,-5%,i,4µM*
CC(C(=O)c1cn(C)c2ccccc12)c1ccccc1 (configuration not stated),5%,3%,-12%[57.5 µM],?
C=CCCC[C@@H]1OC(=O)CNC(=O)C([C@@H](C)CC)NC(=O)[C@@H]2CCCN2C(=O)C([C@@H](C)CC)OC(=O)[C@H](Cc2ccccc2)N(C)C(=O)[C@H](C(C)C)NC(=O)C1(C)C (some centres not stated),?,-1%,-1%,?
CCCCOc1ccc(CNC(=O)c2cc3n(n2)CCCN(Cc2ccc(C)cc2)C3=O)cc1,0%,.,-32%,?
Oc1ccc(C[C@H]2CNC(=S)N2CC2CCCN2C[C@H](Cc2ccccc2)N2C[C@H](Cc3ccc(O)cc3)N(CC3CCCCCC3)C2=S)cc1 (some centres not stated),-9%,-2%,7%,?
CCCCn1c(O)c(C=NC2CC3CCC2(C)C3(C)C)c(=O)[nH]c1=O (configuration not stated),-17%,4%,-22%,5.6µM*
C[C@@H]1CCCCO[C@@H](CN(C)CC2CCCCC2)[C@@H](C)CN([C@H](C)CO)C(=O)c2cc(NS(=O)(=O)c3ccc(Cl)cc3)ccc2O1,?,20%,-21%,10µM*
COc1cc(C[C@H](C)N)c(OC)cc1C,.,-5%[110 µM],.,.
CC(=O)Nc1c(Br)cc2c(c1Br)Cc1cc([N+](=O)[O-])ccc1-2,38%,8%,-10%,21%
COC(=O)[C@]1(C)C[C@H]1[C@H](NP(=O)(c1ccccc1)c1ccccc1)c1ccccc1,-8%,-5%,i,-26%
O=C1NC[C@H](CCCCN2C[C@@H](Cc3ccccc3)N(CCC3CCCCC3)C(=O)C2=O)N(CCC2CCCCC2)C1=O,5%,-30%,-93%,22%
CC(=O)c1ccc(NC2=NCCCS2)cc1,0%,12%,i,8%
CCOC(=O)c1ccc(N2C(=O)c3[nH]nc(-c4ccccc4)c3C2c2ccc(CC)cc2)cc1 (configuration not stated),?,-6%,-18%,11µM*
CC(=O)OC1CCC2(C)C(CCC3C2CC(=O)C2(C)C3CC(N3CC3)C2C(C)=O)C1 (configuration not stated),-17%,0%,50µM*,?
COc1ccc([N+](=O)[O-])c(S(=O)(=O)c2ccc(Cl)cc2)n1,10µM*,-9%,-30%,?
COc1cccc(C(=O)CCN[C@@H](C)[C@H](O)c2ccccc2)c1,.,15%,.,.
Cc1ccc(C)c(N2CCN(C(=O)CCS(=O)(=O)c3ccc4c(c3)oc(=O)n4C)CC2)c1,-4%,-5%,-33%,-10%
CC(C)COP(=O)(OCC(C)C)C(Nc1ccccc1)c1ccccc1 (configuration not stated),?,5%,i,11µM*
O=C(/C=C/c1ccc(Br)cc1)c1ccc(NC2=NCCCS2)cc1,?,-4%,-93%,5µM*
C=C[C@@H]1C[C@@]1(C)[C@@H](NP(=O)(c1ccccc1)c1ccccc1)c1ccccc1,7%,11%,-21%,10µM*
COc1cc(CN2CCN(C(=O)COc3ccccc3)CC2)cc(OC)c1OC,5%,9%,24%,9%
COC(=O)C1=C(c2ccc(OCc3ccccc3)cc2)C[C@@H]2CC[C@H]1N2C(=O)NCc1ccccc1OC,4%,5%,i,13µM*
C=C1C(=O)OC2CC3(C)OC3CCC(C)=CC(OC(C)=O)C12 (configuration not stated),?,-4%,-45%,?
Cc1cc(NC(=O)CSc2nnc(-c3ccccc3)c(-c3ccccc3)n2)no1,?,13%,-23%,?
CCN(CC)CC(O)c1ccc(C2CCCC2)cc1 (configuration not stated),10%,-1%,i,7.1µM*
COc1cccc(N2CCN(c3c4c(nc5nncn35)CCC4)CC2)c1,4%,.,-45%,-28%
COC(=O)C1=C(c2ccccc2OCc2ccccc2)C[C@@H]2CC[C@H]1N2C(=O)NCCc1ccc(F)cc1,-23%,-2%,-24%,22µM*
